Holding throughout (test): pooled miR-30 sensor sort-seq; sequence = guide strand
Common to all, as to conditions: shRNA

The target of experiment [1] is TFPI2.
Experiment [2] has as its target TELO2.
The target in experiment [3] is TFEB.
Experiment [4] addresses TFAP4.
Experiment [5] addresses TGFB1I1.
Experiment [6] has as its target TMEFF2.
In experiment [7] the target is TMEM218.
Experiment [8] deals with TMEM22.
For experiment [9], the target named is TMEM231.
Experiment [10] deals with TMEM229B.
Further: reference of the scale not given here.

In experiment [1], TGTCGTAGTAGTAACGGAGAAG yielded a sensor-assay potency score (higher = more potent) of -1.18. Regarding ATCATCGCTGTCCAGGTCCGAG, the sensor-assay potency score (higher = more potent) in experiment [2] is -1.37. TCTCCTTTCAATTAAGTTGTGA gave a sensor-assay potency score (higher = more potent) in experiment [3] of -0.161. Same read-out and setting: with TACACATTCAGGTGGCTGCTGG the figure was -0.605. As for TGCTGAGCTTCTCTCCGTCTGT, the sensor-assay potency score (higher = more potent) in experiment [4] was -0.432. Sequence TACCTGTCGTAGTAGTAACGGA yielded a sensor-assay potency score (higher = more potent) in experiment [1] of -0.941. In experiment [2], TTTCTCAGCCACGTCCGCCAGC yielded a sensor-assay potency score (higher = more potent) of -1.03. In the case of TAGGTGAAAGCATCACAGGTTC, the sensor-assay potency score (higher = more potent) in experiment [1] is -0.157. In turn, TTCACGATGACAGCTCGCCGCT came in with a sensor-assay potency score (higher = more potent) in experiment [4] of -1.34. In experiment [1], TTATTCTTCAGATACAACCATA displayed a sensor-assay potency score (higher = more potent) of -1.04. Same read-out and setting: the result for TTAGATTAAAGAAATACTTTTC reads -0.873. As to TTGCTGTTGGCGATCTCCCGCC, in experiment [4], the sensor-assay potency score (higher = more potent) was -0.484. TCATCTGTGATGTTGAACTGAG displayed a sensor-assay potency score (higher = more potent) in [5] of -0.542. With TCTCACAAACAGTTGAACCATA, in experiment [1], the sensor-assay potency score (higher = more potent) was -1.02. Still for that read-out and setting: with TACAAGTAGCTTCATCTGGAAA the figure was -1.17. TTGCAGGTCCTTCTGCATCCTC gave a sensor-assay potency score (higher = more potent) in experiment [3] of -1.28. The same measure, in the same setting: with AAGGACATCGTCCAGACGCATA the figure was -1.55.

In turn, ATCACCTTGAGCTTTTCCGGGT gave a sensor-assay potency score (higher = more potent) in experiment [4] of -0.563. TTGTATTAATAAAAACTGGTGA showed a sensor-assay potency score (higher = more potent) in [1] of -0.407. On the same count and under the same terms, the result for TATAGGTGAAAGCATCACAGGT reads -0.811.

For TCCATCAGCACTGCCAGCCGGC, the sensor-assay potency score (higher = more potent) in experiment [2] was -1.21. In [4], TACATGTGGGCCTCCAGCGAGC registered a sensor-assay potency score (higher = more potent) of -1.01.

Sequence TTCGTCCTTGTCCTCTGCCCGC displayed a sensor-assay potency score (higher = more potent) in experiment [4] of -1.28. The sequence TTCGCTAGGCAGCTCCTGCTTC registered a sensor-assay potency score (higher = more potent) in [3] of -0.419. On to TAGCAGTGAGTCGTCCAGGAGC, for which the sensor-assay potency score (higher = more potent) in [3] is -1.35. As to TTGGATTAAAATAATAGCGAGT, the sensor-assay potency score (higher = more potent) in experiment [1] was -0.659.

Sequence ATCTGTGAGCTCTCGCTTCTGG yielded a sensor-assay potency score (higher = more potent) in experiment [3] of -0.356. Same read-out and setting: the result for TTGTTGGTCATCTCCAGGCGGC reads -1.28. TTCCTGAAGCAACCGATCTAGC: the sensor-assay potency score (higher = more potent) in experiment [5] was -0.825. Consider TAGAATGCTCACACTTCCCATG, for which the sensor-assay potency score (higher = more potent) in [6] is -0.607. As to AAAAAAATGACAGAGAACCTCG, in experiment [7], the sensor-assay potency score (higher = more potent) is 0.153. The same measure, in the same setting: the result for AATCTTAACTTCCACTTCTGGG reads -0.603. TAGTATTTCCTGGTAGTCCTGC had a sensor-assay potency score (higher = more potent) in experiment [8] of -0.0251. TTCTCTAGTCGAAACGAGCGGG: the sensor-assay potency score (higher = more potent) in [9] is 0.0646. In the case of TCGAACTGGGAGTAGTCCCAGG, the sensor-assay potency score (higher = more potent) in experiment [10] was -0.884. As to TGTGATGATCACAGCACCGAAG, in experiment [7], the sensor-assay potency score (higher = more potent) is -0.957. As for ATCCACAATCTTAACTTCCACT, the sensor-assay potency score (higher = more potent) in [7] was -0.762. In experiment [9], TGAGGTCGTAGTCATAGGCAAA displayed a sensor-assay potency score (higher = more potent) of -1.58. The sequence AAAGCCAGCAGGACATAGCGGC had a sensor-assay potency score (higher = more potent) in experiment [7] of -0.627. TTGCGGATGATGAACTGCTCCA returned a sensor-assay potency score (higher = more potent) in experiment [10] of -0.427. Consider AAGTTCACCACGAACTCCCAGG, for which the sensor-assay potency score (higher = more potent) in experiment [10] was -0.691. Regarding TATAACACAAAAGACATTCATA, the sensor-assay potency score (higher = more potent) in experiment [8] was -0.457. Take TTCACCATCACTGTGTTGGGAT: in experiment [8], the sensor-assay potency score (higher = more potent) came to 0.611. AAAAGCAACAGAACTGATGTGA: in [7], the sensor-assay potency score (higher = more potent) is 0.455. In [10], TCACCTCGCAGAAGTAGCCGTG gave a sensor-assay potency score (higher = more potent) of -0.46. Still for that read-out and setting: with TCAGCGTCCTTGTCGAAGCGGA the figure was -0.896.

In [7], ATCTTAACTTCCACTTCTGGGG returned a sensor-assay potency score (higher = more potent) of -0.795.

In experiment [8], TAAAAGAAGAGTCGTAATCTGT displayed a sensor-assay potency score (higher = more potent) of -0.127. Consider TTGATCATTGGGTCTTCTGTTG, for which the sensor-assay potency score (higher = more potent) in experiment [8] was -0.772.

Regarding TGAAGTCAAAGTCGAACTGGGA, in [10], the sensor-assay potency score (higher = more potent) was -0.249. Sequence TAACACACAACTAACACAGATA registered a sensor-assay potency score (higher = more potent) in experiment [8] of -0.611.

Take AACATAATGGATTAAAACCAAG: the sensor-assay potency score (higher = more potent) in experiment [7] was -1.68. In turn, TCCACGATGAGGATGGAGGTGC registered a sensor-assay potency score (higher = more potent) in experiment [10] of -1.19. The sequence TTGTCCAATCTCATTGATCATT returned a sensor-assay potency score (higher = more potent) in [8] of -1.19. TCTTAACTTCCACTTCTGGGGC gave a sensor-assay potency score (higher = more potent) in experiment [7] of -0.618.

Regarding TAATCGATAGGAGAAAGTCAGG, the sensor-assay potency score (higher = more potent) in experiment [9] is -1.54. Take AACTCCCACAGGTAGGTCCAGA: in experiment [10], the sensor-assay potency score (higher = more potent) is -1.06. In the case of ATGTGATGATCACAGCACCGAA, the sensor-assay potency score (higher = more potent) in experiment [7] was -1.69.

Turning to ATGGCATACAGGTACCAGCGGG, the sensor-assay potency score (higher = more potent) in experiment [10] is -1.1. As to TTTCTTTGGATTTTCCTCCATA, in experiment [8], the sensor-assay potency score (higher = more potent) was -0.74.

The record behind these values is the OligoGym collection.
